{"source": "the supplement of paper PMC6555819", "assay_in_all_cases": "PBM binding z-score (relative to random genomic background probes); higher = stronger binding; sequences stand for … in GC…GCGATTGACAGCGTAGAATGAAGG", "key": {"[1]": {"test_system": "RARb homodimer (NR concentration 270 nM)", "summary_of_the_method": "(§1)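 Antibodies against each partner of ligand-free nuclear receptor dimers (one per run) detected binding on custom Agilent 4×180K protein-binding microarrays after 1 h incubation. The double-stranded probes had 34-nt variable regions carrying direct-repeat seeds, single-nucleotide variants, half-site ablations and random human genomic background sequences. Binding z-scores, from regression-normalized fluorescence, use the random background probes as reference.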"}, "[2]": {"test_system": "RARg:RXRa (NR concentration 270 nM, RXRa partner concentration 90 nM)", "summary_of_the_method": "as §1"}, "[3]": {"test_system": "RARg homodimer (NR concentration 270 nM)", "summary_of_the_method": "as §1"}, "[4]": {"test_system": "RXRa DBDmut IVT, anti-RXR (DBD mutation: RXRa K156A/R161A, NR concentration 90 nM)", "summary_of_the_method": "as §1"}, "[5]": {"test_system": "RXRa homodimer (NR concentration 180 nM)", "summary_of_the_method": "as §1"}, "[6]": {"test_system": "THRa:RXRa (NR concentration 90 nM, RXRa partner concentration 90 nM)", "summary_of_the_method": "as §1"}, "[7]": {"test_system": "THRa homodimer (NR concentration 90 nM)", "summary_of_the_method": "as §1"}, "[8]": {"test_system": "VDR homodimer (NR concentration 270 nM)", "summary_of_the_method": "as §1"}}, "data": [{"sequence": "TCAGACAGGTGAAGGTAACTCAAGTACGCAGTCG", "values": [{"measurement": "PBM binding z-score", "setting": "[1]", "result": 0.996}, {"measurement": "PBM binding z-score", "setting": "[2]", "result": 0.573}, {"measurement": "PBM binding z-score", "setting": "[3]", "result": 0.747}, {"measurement": "PBM binding z-score", "setting": "[4]", "result": 1.54}, {"measurement": "PBM binding z-score", "setting": "[5]", "result": 1.13}, {"measurement": "PBM binding z-score", "setting": "[6]", "result": 1.68}, {"measurement": "PBM binding z-score", "setting": "[7]", "result": 0.516}, {"measurement": "PBM binding z-score", "setting": "[8]", "result": 0.389}]}, {"sequence": "CATACTGGGTCAGCTAGGCCAGAGTAGGGACGGC", "values": [{"measurement": "PBM binding z-score", "setting": "[1]", "result": 2.13}, {"measurement": "PBM binding z-score", "setting": "[2]", "result": 2.65}, {"measurement": "PBM binding z-score", "setting": "[3]", "result": 3.42}, {"measurement": "PBM binding z-score", "setting": "[4]", "result": -0.42}, {"measurement": "PBM binding z-score", "setting": "[5]", "result": 1.39}, {"measurement": "PBM binding z-score", "setting": "[6]", "result": 1.53}, {"measurement": "PBM binding z-score", "setting": "[7]", "result": 0.0605}, {"measurement": "PBM binding z-score", "setting": "[8]", "result": -0.0161}]}, {"sequence": "CCTACTGGGCCAAAAAGGTCATTGGTGCCGATAA", "values": [{"measurement": "PBM binding z-score", "setting": "[1]", "result": 4.58}, {"measurement": "PBM binding z-score", "setting": "[2]", "result": 4.6}, {"measurement": "PBM binding z-score", "setting": "[3]", "result": 4.13}, {"measurement": "PBM binding z-score", "setting": "[4]", "result": 0.562}, {"measurement": "PBM binding z-score", "setting": "[5]", "result": 4.92}, {"measurement": "PBM binding z-score", "setting": "[6]", "result": 3.13}, {"measurement": "PBM binding z-score", "setting": "[7]", "result": 0.738}, {"measurement": "PBM binding z-score", "setting": "[8]", "result": 2.89}]}, {"sequence": "ATCACTAGGTAAGACTCAGTTCAGTGAAGAACGC", "values": [{"measurement": "PBM binding z-score", "setting": "[1]", "result": 0.405}, {"measurement": "PBM binding z-score", "setting": "[2]", "result": 0.282}, {"measurement": "PBM binding z-score", "setting": "[3]", "result": 0.333}, {"measurement": "PBM binding z-score", "setting": "[4]", "result": 0.204}, {"measurement": "PBM binding z-score", "setting": "[5]", "result": -0.0584}, {"measurement": "PBM binding z-score", "setting": "[6]", "result": 0.526}, {"measurement": "PBM binding z-score", "setting": "[7]", "result": 0.536}, {"measurement": "PBM binding z-score", "setting": "[8]", "result": 1.28}]}, {"sequence": "TCTTGTAGATCGACAGGAGGTTAAGAAAGATCGA", "values": [{"measurement": "PBM binding z-score", "setting": "[1]", "result": 0.302}, {"measurement": "PBM binding z-score", "setting": "[2]", "result": 0.34}, {"measurement": "PBM binding z-score", "setting": "[3]", "result": 0.0753}, {"measurement": "PBM binding z-score", "setting": "[4]", "result": 0.223}, {"measurement": "PBM binding z-score", "setting": "[5]", "result": 0.86}, {"measurement": "PBM binding z-score", "setting": "[6]", "result": 0.713}, {"measurement": "PBM binding z-score", "setting": "[7]", "result": -0.764}, {"measurement": "PBM binding z-score", "setting": "[8]", "result": -0.181}]}, {"sequence": "CAAACTAGGTCCAAGGTCAAAGTCGAGCCAACCA", "values": [{"measurement": "PBM binding z-score", "setting": "[1]", "result": 3.79}, {"measurement": "PBM binding z-score", "setting": "[2]", "result": 3.98}, {"measurement": "PBM binding z-score", "setting": "[3]", "result": 3.24}, {"measurement": "PBM binding z-score", "setting": "[4]", "result": 2.47}, {"measurement": "PBM binding z-score", "setting": "[5]", "result": 4.04}, {"measurement": "PBM binding z-score", "setting": "[6]", "result": 3.64}, {"measurement": "PBM binding z-score", "setting": "[7]", "result": 2.62}, {"measurement": "PBM binding z-score", "setting": "[8]", "result": 3.42}]}, {"sequence": "ACAGACATGTGATGAAGGTAACTCAGGCTATCAT", "values": [{"measurement": "PBM binding z-score", "setting": "[1]", "result": -0.417}, {"measurement": "PBM binding z-score", "setting": "[2]", "result": 0.0722}, {"measurement": "PBM binding z-score", "setting": "[3]", "result": 0.176}, {"measurement": "PBM binding z-score", "setting": "[4]", "result": 0.00385}, {"measurement": "PBM binding z-score", "setting": "[5]", "result": 0.168}, {"measurement": "PBM binding z-score", "setting": "[6]", "result": 0.492}, {"measurement": "PBM binding z-score", "setting": "[7]", "result": -0.106}, {"measurement": "PBM binding z-score", "setting": "[8]", "result": -0.35}]}, {"sequence": "TCGAGTAGGTTAGTCGGGGCATTAAGCCAACATA", "values": [{"measurement": "PBM binding z-score", "setting": "[1]", "result": 0.232}, {"measurement": "PBM binding z-score", "setting": "[2]", "result": 0.0892}, {"measurement": "PBM binding z-score", "setting": "[3]", "result": -0.106}, {"measurement": "PBM binding z-score", "setting": "[4]", "result": 0.352}, {"measurement": "PBM binding z-score", "setting": "[5]", "result": -0.0422}, {"measurement": "PBM binding z-score", "setting": "[6]", "result": 1.02}, {"measurement": "PBM binding z-score", "setting": "[7]", "result": -0.508}, {"measurement": "PBM binding z-score", "setting": "[8]", "result": 0.177}]}, {"sequence": "CCTGTTAGTTGACCATAAGGGCAACCGAAGCTCG", "values": [{"measurement": "PBM binding z-score", "setting": "[1]", "result": 2.14}, {"measurement": "PBM binding z-score", "setting": "[2]", "result": 1.2}, {"measurement": "PBM binding z-score", "setting": "[3]", "result": 0.916}, {"measurement": "PBM binding z-score", "setting": "[4]", "result": 0.329}, {"measurement": "PBM binding z-score", "setting": "[5]", "result": 0.511}, {"measurement": "PBM binding z-score", "setting": "[6]", "result": 1.88}, {"measurement": "PBM binding z-score", "setting": "[7]", "result": 1.5}, {"measurement": "PBM binding z-score", "setting": "[8]", "result": 0.539}]}, {"sequence": "TAGCCTAGCTCATTGGGCCAGTATAGTACGCATC", "values": [{"measurement": "PBM binding z-score", "setting": "[1]", "result": -0.698}, {"measurement": "PBM binding z-score", "setting": "[2]", "result": -0.5}, {"measurement": "PBM binding z-score", "setting": "[3]", "result": -0.328}, {"measurement": "PBM binding z-score", "setting": "[4]", "result": -0.683}, {"measurement": "PBM binding z-score", "setting": "[5]", "result": -0.449}, {"measurement": "PBM binding z-score", "setting": "[6]", "result": -0.611}, {"measurement": "PBM binding z-score", "setting": "[7]", "result": -0.587}, {"measurement": "PBM binding z-score", "setting": "[8]", "result": -0.87}]}, {"sequence": "TCGAGTAGGTTACCAATGGGGCATGCAGCTTTCT", "values": [{"measurement": "PBM binding z-score", "setting": "[1]", "result": 0.595}, {"measurement": "PBM binding z-score", "setting": "[2]", "result": 1.02}, {"measurement": "PBM binding z-score", "setting": "[3]", "result": 0.374}, {"measurement": "PBM binding z-score", "setting": "[4]", "result": 0.239}, {"measurement": "PBM binding z-score", "setting": "[5]", "result": 0.609}, {"measurement": "PBM binding z-score", "setting": "[6]", "result": 0.0319}, {"measurement": "PBM binding z-score", "setting": "[7]", "result": -0.807}, {"measurement": "PBM binding z-score", "setting": "[8]", "result": -0.473}]}, {"sequence": "GTACCAAGGTGGATAGGTCGTTGATGAGTAGGCG", "values": [{"measurement": "PBM binding z-score", "setting": "[1]", "result": 0.625}, {"measurement": "PBM binding z-score", "setting": "[2]", "result": 0.328}, {"measurement": "PBM binding z-score", "setting": "[3]", "result": 0.275}, {"measurement": "PBM binding z-score", "setting": "[4]", "result": -0.726}, {"measurement": "PBM binding z-score", "setting": "[5]", "result": 0.461}, {"measurement": "PBM binding z-score", "setting": "[6]", "result": -0.0275}, {"measurement": "PBM binding z-score", "setting": "[7]", "result": -0.612}, {"measurement": "PBM binding z-score", "setting": "[8]", "result": -0.371}]}, {"sequence": "AGAACGAGGGCAATGAGTTGATTGCACGGGTGGC", "values": [{"measurement": "PBM binding z-score", "setting": "[1]", "result": 0.636}, {"measurement": "PBM binding z-score", "setting": "[2]", "result": 0.81}, {"measurement": "PBM binding z-score", "setting": "[3]", "result": 1.23}, {"measurement": "PBM binding z-score", "setting": "[4]", "result": 1.88}, {"measurement": "PBM binding z-score", "setting": "[5]", "result": 0.475}, {"measurement": "PBM binding z-score", "setting": "[6]", "result": 0.794}, {"measurement": "PBM binding z-score", "setting": "[7]", "result": -0.344}, {"measurement": "PBM binding z-score", "setting": "[8]", "result": 3}]}, {"sequence": "CCTTACGGGTCAAGGATATAGCACGGGTGGTACG", "values": [{"measurement": "PBM binding z-score", "setting": "[1]", "result": 3.04}, {"measurement": "PBM binding z-score", "setting": "[2]", "result": 4.53}, {"measurement": "PBM binding z-score", "setting": "[3]", "result": 4.5}, {"measurement": "PBM binding z-score", "setting": "[4]", "result": 0.465}, {"measurement": "PBM binding z-score", "setting": "[5]", "result": 4.68}, {"measurement": "PBM binding z-score", "setting": "[6]", "result": 2.38}, {"measurement": "PBM binding z-score", "setting": "[7]", "result": 0.293}, {"measurement": "PBM binding z-score", "setting": "[8]", "result": 0.886}]}]}
